Rows were chosen to be rich in hits. Some 2.7% of all compounds tested hit in one or more screens of this group.
aDG glyco up: activators of alpha-DG glycosylation, primary screen, uHTS, Pro5-aDG cells, AlphaScreen; alpha-DG glycosylation AlphaScreen (IIH6); 0% Pro5, 100% B10-LARGE cell signal; activation, % at 10 µM; 360,000 tested, 0.22% active;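 active = activation of at least 8% versus controls, or a plate z-score of at least 8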;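 note: Pro5 are CHO cells carrying HIG-tagged alpha-DG that lacks glycosylation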
NadD inh: inhibitors of S. aureus NadD, primary screen, biochemical, colorimetric, uHTS; Nicotinate-nucleotide adenylyltransferase NadD (Staphylococcus aureus N315); purified NadD enzyme, colorimetric absorbance read-out; inhibition, % at 20 µM; 360,000 tested, 0.78% active; in the data active = inhibition above about 26%
H9c2 TAG inh: inhibitors of triacylglycerol accumulation, primary screen, cell-based, uHTS, fluorescence, H9c2 | H9c2 cells, Nile Red lipid (TAG) fluorescence; cells loaded with 200 µM oleic acid | inhibition, % at 12.5 µM | 230,000 tested, 0.66% active;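 active = pattern-corrected inhibition of lipid staining of at least 50% with the nuclear-stain viability signal not falling by more than 50%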
MPTP block: mitochondrial permeability transition pore inhibitors, primary screen, biochemical, isolated mouse mitochondria, absorbance. Ca2+ swelling absorbance, 30 min. inhibition, % at 10 µM. 360,000 tested, 1.4% active. AID 602449, 2012;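 active = inhibition of 50% or more, scaled per plate between neutral and stimulator controls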
NadD conf: inhibitors of S. aureus NadD, confirmation, biochemical, colorimetric, single concentration. 2,000 tested, 13% active. purified S. aureus NadD, colorimetric enzyme assay. shares compounds with NadD inh. inhibition, % at 20 µM; in the data active = inhibition mostly above about 42%, no sharp cut-off; inactive = mostly below about 42%
Each line names hits and unclear results; the compound was inactive in the other large screens (follow-up assays come after a bar, where shown).

Cc1c(N=C2N=C(NC(=O)c3cccs3)c3ccccc32)c(=O)n(-c2ccccc2)n1C	NadD inh 31.1 | NadD conf inactive
NC1=C(Cl)C(=O)c2ccc(S(N)(=O)=O)cc2C1=O	none
Oc1ccc(O)c(C=NNC(=S)NC2CC3CC2C2C=CCC32)c1 (configuration not stated)	none
FC(F)(F)c1cc(Cl)c2nc(-c3ccco3)c(Cc3ccccc3C(F)(F)F)n2c1	NadD inh 43 (no result: H9c2 TAG inh) | NadD conf inactive
COc1cc(OC)c2c(-c3ccccc3)cc(=O)oc2c1C(CC(=O)N1CCN(c2ccccc2)CC1)c1ccc(N(C)C)cc1 (configuration not stated)	NadD inh 30 | NadD conf inactive
CCc1ccc(N2CSC3=C(C#N)C(c4cccs4)CC(=O)N3C2)cc1 (configuration not stated)	NadD inh 72 (no result: H9c2 TAG inh) | NadD conf inactive
CC(C)Cc1cc(C(C)(C)C)ccc1OC(=S)N(C)C	none
CCc1cc(C(=O)N2CCCC(N3CCN(c4cccc(C(F)(F)F)c4)CC3)C2)n(C)n1 (configuration not stated)	NadD inh 38 (no result: H9c2 TAG inh) | NadD conf inactive
Cc1ccc(C2=NN=C(NC(=O)CSc3nnc4c5ccccc5n(C)c4n3)SC2)cc1	NadD inh 82.4
O=C(NCc1nc2ccccc2[nH]1)C1=C[C@@H](c2csc3ccccc23)C[C@@H](OCc2ccc(CO)cc2)O1	NadD inh 34 | NadD conf inactive
Cc1cccc(C(=O)OC(C)C(=O)Nc2ccc(S(=O)(=O)N3CCCC3)cc2)c1O (configuration not stated)	none
Oc1c(/C=C/C=C/C=Nc2ccccc2)sc(=S)n1Cc1ccccc1	NadD inh 32
Cc1ccc(-c2nc(NC(=O)c3ccc(S(=O)(=O)N(CCC#N)CCC#N)cc3)sc2-c2ccccc2)cc1	none (no result: H9c2 TAG inh)
CN(C)C=Nc1ccc([N+](=O)[O-])c2ccccc12	none
CCO/C=N/Nc1nc(C(F)(F)F)nc2c1cnn2Cc1ccccc1	none (no result: H9c2 TAG inh)
COc1ccc(Cc2c(-c3ccc(Cl)cc3)nc3c(C)cc(Br)cn23)c(C)c1	none (no result: H9c2 TAG inh)
CCCSc1nc(SCC(=O)NCc2ccccc2)c2c3c(sc2n1)COC(C)(C)C3	H9c2 TAG inh 56.2
CC1CN(C(=O)/C=C/c2ccccc2Cl)CC(C)O1 (configuration not stated)	none
COc1ccccc1NS(=O)(=O)c1cccc(C(=O)N/N=C/c2cn(-c3ccccc3)nc2-c2ccccc2)c1	NadD inh 33 (no result: H9c2 TAG inh) | NadD conf inactive
NC(Cc1ccccc1)c1csc(NC(=O)Nc2ccccc2Oc2ccccc2)n1 (configuration not stated)	none
COc1cccc(C2C3=C(N=c4s/c(=C\c5ccc(O)cc5)c(=O)n42)c2ccccc2CC3)c1OC (configuration not stated)	none (no result: H9c2 TAG inh)
Cc1cc(NC(=O)CCC(=O)N(CC(=O)NCC2CCCO2)c2ccc(F)c(Cl)c2)no1 (configuration not stated)	none (no result: H9c2 TAG inh)
CCOC(=O)Nc1ccc2c(CN3CCN(S(=O)(=O)c4ccccc4F)CC3)cc(=O)oc2c1	none
C=CC#CC[N+]1(CC#Cc2ccccc2)CCOCC1	NadD inh 44 (no result: H9c2 TAG inh) | NadD conf inactive
C[C@H]1CN([C@@H](C)CO)C(=O)CCCn2nncc2CO[C@H]1CN(C)S(=O)(=O)c1ccc2c(c1)OCCCO2	none
CC(=O)c1cccc(NC(=O)C2C3C=CC(C3=C(c3ccccc3)c3ccccc3)C2C(=O)O)c1 (configuration not stated)	NadD inh 37 | NadD conf 50
Cc1cccc(C)c1NC(=O)C(c1cccc2ccccc12)n1c(=O)c(-c2cc3ccccc3[nH]2)nc2ccccc21 (configuration not stated)	none (no result: NadD inh, H9c2 TAG inh)
CSc1nc(=O)[nH]nc1Sc1ccccc1	none
O=C(c1ccco1)N1CCCC(c2nc3c(nnn3Cc3cccc(Cl)c3)c(=O)[nH]2)C1 (configuration not stated)	none (no result: H9c2 TAG inh)
CCCc1nc2sc3c(SCC(=O)NCc4ccco4)ncnc3c2c2c1CCC2	NadD inh 33.9 (no result: H9c2 TAG inh)
Cc1ccc(C(=O)/C=C/c2cc(C#N)n(C)c2C)cc1	none (no result: H9c2 TAG inh)
COc1ccc2nc(N3C(=O)/C(=C/c4ccccc4)NC3=S)sc2c1	NadD inh 44 (no result: H9c2 TAG inh) | NadD conf inactive
N#C/C(=N/Nc1ccc(S(=O)(=O)N2CCOCC2)cc1)C(N)=O	none (no result: H9c2 TAG inh)

Screens as filed in PubChem BioAssay.
